Data from ChEMBL document CHEMBL3988442, “University of Dundee, Small-Polar-MMV Screening Library” (2021).
Among all 69,000 compounds or so, about 1,000 (1.4%) showed an effect of 50% or more. What follows is part of a selection rich in strong results, with near analogues and random picks from the rest.

Test system: Leishmania donovani
Test: Leishmania intramacrophage assay
Type: functional, organism-based
Design: scale not given: in the data most compounds retested in dose-response had high values

## O=C(NCCNc1ccc(C(F)(F)F)cn1)c1ccc(Br)cc1F
30 µM, 30.03 µM
  Percent Effect: -32.97%

## CN(Cc1cn[nH]c1-c1ccc(F)cc1)C(=O)CCC1CC1
30.3 µM, […]
  Percent Effect: -4.143%

## CCn1cc(CN2CCC(C3CCN(C)CC3)CC2)cc1C#N
30.3 µM, […]
  Percent Effect: 8.451%

## COc1ccc(/C=C/CN2CCCC3(C2)CN(C)C(=O)O3)cc1 (stereo not given)
30.3 µM, […]
  Percent Effect: 14.77%

## COC[C@@]12CC[C@@H](N3CCOCC3)C[C@H]1CCN(c1cc(C)ccn1)C2
30.3 µM, […]
  Percent Effect: 28.55%

## CCC(O)Cn1nc(-c2ccc(C(=O)O)cc2)cc1-c1cccc(F)c1 (stereo not given)
30.3 µM, […]
  Percent Effect: 29.44%

## CC(C)Cn1nc(-c2ccc(C(=O)O)cc2)cc1-c1ccc(F)cc1
30.3 µM, […]
  Percent Effect: 41.19%

## CCC(O)Cn1nc(-c2ccc(C(=O)O)cc2)cc1-c1ccc(F)cc1 (stereo not given)
30.3 µM, […]
  Percent Effect: 61.24%

## Fc1cccc(N2CCc3ncnc(C4CC4)c3CC2)c1
30.3 µM, […]
  Percent Effect: 15.99%

## COCCCN1C(=O)CC[C@H]2CN(Cc3cc4ccccc4o3)CC[C@H]21
30.3 µM, […]
  Percent Effect: 10.23%

## CCN1CCC(NC(=O)NC2CCOc3ccc(Br)cc32)CC1 (stereo not given)
30.3 µM, […]
  Percent Effect: 1.839%

## c1ccc(C2CN(C3CC3)CC3(CCN(Cc4ncc[nH]4)CC3)C2)cc1 (stereo not given)
30.3 µM, […]
  Percent Effect: 51.92%

## CN1CC(c2ccccc2)CC2(CCN(Cc3ncc[nH]3)CC2)C1 (stereo not given)
30.3 µM, […]
  Percent Effect: 16.63%

## CCN1CC(c2ccccc2)CC2(CCN(Cc3ncc[nH]3)CC2)C1 (stereo not given)
30.3 µM, […]
  Percent Effect: 35.04%

## Cc1ccc(F)c(OC2(C(=O)O)CCN(C(=O)C3CCCC3)CC2)c1
30.3 µM, […]
  Percent Effect: 24.64%

## CCOC(C)c1nc(CN2CCN(Cc3cccnc3)CC2)cs1 (stereo not given)
30.3 µM, […]
  Percent Effect: 14.45%

## Cc1nc(CN2C[C@@H]3CN(c4ncc(F)cn4)C[C@@H]3C2=O)cs1.O=C(O)C(F)(F)F
30.3 µM, […]
  Percent Effect: 0.4282%

## CN1CCC(N(CCc2ccccc2)C(=O)c2ccoc2)CC1
30.3 µM, […]
  Percent Effect: 23.03%

## CN1CCC(N(CCc2ccccc2)C(=O)c2cc[nH]c2)CC1
30.3 µM, […]
  Percent Effect: 69.36%

## CN1CCC(N(CCc2ccccc2)C(=O)c2ccc(CO)cc2)CC1
30.3 µM, […]
  Percent Effect: 30.31%

## C[C@H]1C(=O)NC[C@H]2CN(Cc3cccc(F)c3)C[C@H]21.O=C(O)C(F)(F)F
30.3 µM, […]
  Percent Effect: 4.969%

## Cc1cc(CN(C)C(=O)C2CCCN(C(N)=O)C2)no1 (stereo not given)
30.3 µM, […]
  Percent Effect: -0.7168%

## COc1cccc(CNc2cnn(C)c(=O)c2Cl)c1
30 µM, 30.03 µM
  Percent Effect: 34.79%

## COc1ccc(CNc2cnn(C)c(=O)c2Cl)cc1
30 µM
  Percent Effect: 56.65%

## CC(C)OCc1cccc(CNc2cnn(C)c(=O)c2Cl)c1
30 µM
  Percent Effect: 21.9%

## Cn1ncc(NCc2cccc(F)c2)c(Cl)c1=O
30 µM
  Percent Effect: 13.08%

## Cn1ncc(NCc2cccc(COC(C)(C)C)c2)c(Cl)c1=O
30 µM, 30.03 µM
  Percent Effect: 51.11%

## Cn1ncc(NCc2cc(F)cc(F)c2)c(Cl)c1=O
30 µM, 30.03 µM
  Percent Effect: 2.406%

## COc1ncccc1CN1CC[C@]2(C[C@@H](OCc3ccccn3)CO2)C1.O=C(O)C(F)(F)F.O=C(O)C(F)(F)F.O=C(O)C(F)(F)F
30.3 µM, […]
  Percent Effect: -3.573%

## Nc1nnnn1NCc1cccc(Cl)c1Cl
30.3 µM, […]
  Percent Effect: 4.224%

## O=C(CCc1ccsc1)N1CCCC(n2cncn2)C1 (stereo not given)
30 µM
  Percent Effect: 18.97%

## Cc1nccn1C1CCCN(C(=O)c2cccc(OCC(N)=O)c2)C1 (stereo not given)
30 µM
  Percent Effect: 14.8%

## COc1nccnc1N1CCC2(CC1)[C@H](O)C[C@@H]2OCCN(C)C
30.3 µM, […]
  Percent Effect: 13.35%

## O=C(Nc1cccc(F)c1)NC1CCN(Cc2ccncc2)CC1
30.3 µM, […]
  Percent Effect: 20.9%

## c1cc(-c2nc3c(c(NCCn4ccnn4)n2)CCNCC3)ccn1
30.3 µM, […]
  Percent Effect: 24.72%

## Cc1sc2c(C3CCNCC3)nc(Nc3cccc(F)c3)n2c1C.Cl
30.3 µM, […]
  Percent Effect: -10.63%

## c1csc(CCNc2nc(-c3ccncc3)nc3c2CCNCC3)c1
30.3 µM, […]
  Percent Effect: 9.747%

## Cl.NC1CCc2nc(-c3ccncc3)nc(Nc3cccc(F)c3)c2C1 (stereo not given)
30.3 µM, […]
  Percent Effect: 64.39%

## CNC(=O)c1cccc(CN2CCC(N(C)Cc3noc(C)n3)C2)c1 (stereo not given)
30.3 µM, […]
  Percent Effect: -22.53%

## CNc1cc(C2CCCN(S(=O)(=O)c3cn[nH]c3)C2)ccn1 (stereo not given)
30.3 µM, […]
  Percent Effect: 9.494%

## CCN1CCN(C2CCN(Cc3c(C)noc3C)CC2)C1=O
30 µM, 30.03 µM
  Percent Effect: 32.64%

## CN(C)c1nc(N)nc(CN2CCCC2c2ccsc2)n1 (stereo not given)
30.3 µM, […]
  Percent Effect: 83.34%

## CN(C)c1nc(N)nc(CN2CCCC(c3ccccc3)CC2)n1 (stereo not given)
30.3 µM, […]
  Percent Effect: 6.795%

## Cc1nc(CN2CCCC2c2ccsc2)nc2ccccc12 (stereo not given)
30 µM, 30.03 µM
  Percent Effect: 47.19%

## Cc1cccc(C2CCCN2Cc2nc(N)nc(N(C)C)n2)c1C (stereo not given)
30.3 µM, […]
  Percent Effect: 37.96%

## CN(C)c1nc(N)nc(CN2CCCC2c2cccs2)n1 (stereo not given)
30.3 µM, […]
  Percent Effect: 87.57%

## CCCc1noc(CN2CCCC2c2ccsc2)n1 (stereo not given)
30 µM, 30.03 µM
  Percent Effect: 16.77%

## OC1(CNCCc2csc(-c3cccnc3)n2)CCNC1 (stereo not given)
30.3 µM, […]
  Percent Effect: 17.55%

## CN1CCn2c(-c3cccc(F)c3)cnc2C12CCN(CC1CC1)CC2.O=C(O)C(F)(F)F.O=C(O)C(F)(F)F.O=C(O)C(F)(F)F
30.3 µM, […]
  Percent Effect: 7.679%

## Cc1nc(CCNc2ccc(-c3nc(C)c(C)c(=O)[nH]3)cn2)cs1
30.3 µM, […]
  Percent Effect: -24.43%
